# The panel holds about 79,000 compounds, 15% with a hit somewhere; the sample as a whole holds those more often. Values without a mark were called inactive. Active and inactive are the calls of the source. No stated cut-off is given here; in the data, active means growth inhibition above about 70%; inactive means the rest.
# How the values were obtained:
# [1] = NCI Yeast Anticancer Drug Screen. Data for the wt1 strain (AID 149);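 further: 0% = growth of vehicle-treated wt1 cultures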; details: S. cerevisiae wt1 strain (SPY 50644) growth inhibition, active compounds read high
# Method in brief: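 Compounds are added to wt1 yeast cultures. Growth is then measured. Inhibition is expressed relative to vehicle-treated controls.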
# [2] = NCI Yeast Anticancer Drug Screen. Data for the rad50EPP+ strain (AID 151);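 further: 0% = growth of vehicle-treated control cultures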; details: S. cerevisiae rad50 mutant strain, active compounds read high
# Method in brief: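 Growth inhibition read against vehicle controls in rad50EPP+ yeast, a strain altered in DNA damage repair, after compound exposure.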
# [3] = NCI Yeast Anticancer Drug Screen. Data for the mgt1 strain (AID 153); details: S. cerevisiae mgt1 mutant growth inhibition, active compounds read high
# Method in brief: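 mgt1 yeast grown with test compound; read-out is growth inhibition versus vehicle-treated cultures.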
# [4] = NCI Yeast Anticancer Drug Screen. Data for the rad50 strain (AID 155);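 further: 0% = growth of vehicle-only cultures of the same strain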; details: S. cerevisiae rad50 strain growth inhibition, active compounds read high
# Method in brief: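 Inhibition values express reduced yeast growth in compound-treated cultures relative to vehicle-treated controls.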
# [5] = NCI Yeast Anticancer Drug Screen. Data for the mec2-1 strain (AID 157); details: S. cerevisiae mec2-1 strain, active compounds read high
# Method in brief: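 Yeast mec2-1 mutant treated with compound. Readout: growth inhibition vs vehicle controls.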
# [6] = NCI Yeast Anticancer Drug Screen. Data for the rad14 strain (AID 159);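 further: 0% = growth of vehicle-treated control cultures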; details: S. cerevisiae rad14 strain growth inhibition, active compounds read high
# Method in brief: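 A mutant yeast strain defective in DNA damage repair is treated with compound; inhibition of its growth is scored against untreated, vehicle-exposed cultures.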
# [7] = NCI Yeast Anticancer Drug Screen. Data for the sgs1 mgt1 strain (AID 161);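 further: 0% = growth of cultures given vehicle only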; details: S. cerevisiae sgs1 mgt1 strain, active compounds read high
# Method in brief: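 Mutant yeast exposed to compound; growth scored against vehicle-only wells.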
# [8] = NCI Yeast Anticancer Drug Screen. Data for the CLN2oe strain (AID 163);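 further: 0% = growth of vehicle-only control cultures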; details: S. cerevisiae CLN2oe strain, active compounds read high
# Method in brief: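 Read-out: yeast growth inhibition, expressed relative to vehicle-only controls. The strain bears an engineered cell-cycle alteration.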
# [9] = NCI Yeast Anticancer Drug Screen. Data for the cln2 rad14 strain (AID 165);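 further: 0% = growth equal to vehicle treated cultures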; details: S. cerevisiae cln2 rad14 strain, active compounds read high
# Method in brief: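 cln2 rad14 yeast strain; compound exposure; growth inhibition read vs vehicle controls.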
# [10] = NCI Yeast Anticancer Drug Screen. Data for the wt2 strain (AID 169);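 further: 0% = growth of vehicle-treated yeast cultures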; details: S. cerevisiae wt2 strain growth inhibition, active compounds read high
# Method in brief: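 Read-out: growth inhibition versus vehicle-treated control cultures after compound exposure of the yeast strain.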
# [11] = NCI Yeast Anticancer Drug Screen. Data for the mlh1 strain (AID 171);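 further: 0% = growth of vehicle-treated control cultures of the same strain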; details: S. cerevisiae mlh1 strain growth inhibition, active compounds read high
# Method in brief: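 Read-out: growth inhibition versus vehicle controls. Strain: engineered yeast with a defined DNA repair or cell cycle defect, compound-treated.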
# [12] = NCI Yeast Anticancer Drug Screen. Data for the sgs1 strain (AID 173);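 further: 0% = growth of vehicle-only control cultures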; details: S. cerevisiae sgs1 mutant, active compounds read high
# Method in brief: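 Read-out: yeast growth inhibition relative to vehicle controls, following compound exposure of a strain with a defined DNA repair/cell cycle alteration.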
# [13] = NCI Yeast Anticancer Drug Screen. Data for the mlh1 rad18 strain (AID 175); details: S. cerevisiae mlh1 rad18 strain growth inhibition, active compounds read high
# Method in brief: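 Yeast w/ defined DNA-repair lesions; compound exposure; growth vs vehicle controls → % inhibition.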
# [14] = NCI Yeast Anticancer Drug Screen. Data for the rad18 strain (AID 177); details: S. cerevisiae rad18 mutant growth inhibition, active compounds read high
# Method in brief: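 Readout: growth inhibition vs vehicle controls. Cells: genetically altered yeast strain, DNA repair defect.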
# [15] = NCI Yeast Anticancer Drug Screen. Data for the bub3 strain (AID 167); details: S. cerevisiae bub3 mutant strain, active compounds read high
# Method in brief: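 Steps: expose the mutant yeast strain to compound; grow alongside vehicle-treated cultures; measure growth; express inhibition against the vehicle cultures.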
# [16] = at 5.0 µM (retest, dose inferred, filed as 0.5)
# [17] = at 50.0 µM (retest, dose inferred, filed as 5.0)
smiles,measurement,setting,value
CC1(C)CC(=O)C(C(CC(c2ccccc2)c2cc3c(cc2O)OCO3)C2=C(O)CC(C)(C)CC2=O)=C(O)C1 (stereo not drawn),growth inhibition,[1]; at 1.2 µM,-84%
same,growth inhibition,[1]; at 3.7 µM,-3%
same,growth inhibition,[1]; at 11.0 µM,22%
same,growth inhibition,[1]; at 33.0 µM,75% (active)
same,growth inhibition,[1]; at 100.0 µM,85% (active)
same,growth inhibition,[2]; at 1.2 µM,-2%
same,growth inhibition,[2]; at 3.7 µM,-1%
same,growth inhibition,[2]; at 11.0 µM,8%
same,growth inhibition,[2]; at 33.0 µM,18%
same,growth inhibition,[2]; at 100.0 µM,10%
same,growth inhibition,[3]; at 1.2 µM,-2%
same,growth inhibition,[3]; at 3.7 µM,1%
same,growth inhibition,[3]; at 11.0 µM,48%
same,growth inhibition,[3]; at 33.0 µM,86% (active)
same,growth inhibition,[3]; at 100.0 µM,88% (active)
same,growth inhibition,[4]; at 1.2 µM,-2%
same,growth inhibition,[4]; at 3.7 µM,1%
same,growth inhibition,[4]; [16],11%
same,growth inhibition,[4]; at 11.0 µM,33%
same,growth inhibition,[4]; at 33.0 µM,77% (active)
same,growth inhibition,[4]; [17],96% (active)
same,growth inhibition,[4]; at 50.0 µM,94.8% (active)
same,growth inhibition,[4]; at 100.0 µM,83% (active)
same,growth inhibition,[5]; at 1.2 µM,-6%
same,growth inhibition,[5]; at 3.7 µM,-3%
same,growth inhibition,[5]; [16],1%
same,growth inhibition,[5]; at 11.0 µM,43%
same,growth inhibition,[5]; at 33.0 µM,84% (active)
same,growth inhibition,[5]; [17],97% (active)
same,growth inhibition,[5]; at 50.0 µM,93.5% (active)
same,growth inhibition,[5]; at 100.0 µM,87% (active)
same,growth inhibition,[6]; at 1.2 µM,-1%
same,growth inhibition,[6]; at 3.7 µM,1%
same,growth inhibition,[6]; at 11.0 µM,22%
same,growth inhibition,[6]; at 33.0 µM,68%
same,growth inhibition,[6]; at 100.0 µM,78% (active)
same,growth inhibition,[7]; [16],0%
same,growth inhibition,[7]; [17],96% (active)
same,growth inhibition,[7]; at 50.0 µM,96.8% (active)
same,growth inhibition,[8]; at 1.2 µM,-5%
same,growth inhibition,[8]; at 3.7 µM,-3%
same,growth inhibition,[8]; at 11.0 µM,1%
same,growth inhibition,[8]; at 33.0 µM,76% (active)
same,growth inhibition,[8]; at 100.0 µM,87% (active)
same,growth inhibition,[9]; [16],21%
same,growth inhibition,[9]; [17],98% (active)
same,growth inhibition,[9]; at 50.0 µM,95% (active)
same,growth inhibition,[10]; at 1.2 µM,-4%
same,growth inhibition,[10]; at 3.7 µM,-5%
same,growth inhibition,[10]; at 11.0 µM,21%
same,growth inhibition,[10]; at 33.0 µM,88% (active)
same,growth inhibition,[10]; at 100.0 µM,88% (active)
same,growth inhibition,[11]; at 1.2 µM,-2%
same,growth inhibition,[11]; at 3.7 µM,-3%
same,growth inhibition,[11]; at 11.0 µM,39%
same,growth inhibition,[11]; at 33.0 µM,82% (active)
same,growth inhibition,[11]; at 100.0 µM,87% (active)
same,growth inhibition,[12]; at 1.2 µM,-1%
same,growth inhibition,[12]; at 3.7 µM,10%
same,growth inhibition,[12]; at 11.0 µM,62%
same,growth inhibition,[12]; at 33.0 µM,87% (active)
same,growth inhibition,[12]; at 100.0 µM,87% (active)
same,growth inhibition,[13]; [16],3%
same,growth inhibition,[13]; [17],97% (active)
same,growth inhibition,[13]; at 50.0 µM,95.6% (active)
same,growth inhibition,[14]; at 1.2 µM,-2%
same,growth inhibition,[14]; at 3.7 µM,5%
same,growth inhibition,[14]; at 11.0 µM,28%
same,growth inhibition,[14]; at 33.0 µM,82% (active)
same,growth inhibition,[14]; at 100.0 µM,82% (active)
S=c1[nH]nc(Cc2ccccc2)c(=S)[nH]1,growth inhibition,[1]; at 1.2 µM,-47%
same,growth inhibition,[1]; at 3.7 µM,-14%
same,growth inhibition,[1]; at 11.0 µM,30%
same,growth inhibition,[1]; at 33.0 µM,92% (active)
same,growth inhibition,[1]; at 100.0 µM,97% (active)
same,growth inhibition,[2]; at 1.2 µM,-22%
same,growth inhibition,[2]; at 3.7 µM,-10%
same,growth inhibition,[2]; at 11.0 µM,-11%
same,growth inhibition,[2]; at 33.0 µM,16%
same,growth inhibition,[2]; at 100.0 µM,48%
same,growth inhibition,[3]; at 1.2 µM,23%
same,growth inhibition,[3]; at 3.7 µM,47%
same,growth inhibition,[3]; at 11.0 µM,83% (active)
same,growth inhibition,[3]; at 33.0 µM,97% (active)
same,growth inhibition,[3]; at 100.0 µM,97% (active)
same,growth inhibition,[4]; at 1.2 µM,-17%
same,growth inhibition,[4]; at 3.7 µM,-6%
same,growth inhibition,[4]; [16],63%
same,growth inhibition,[4]; at 11.0 µM,36%
same,growth inhibition,[4]; at 33.0 µM,89% (active)
same,growth inhibition,[4]; [17],55%
same,growth inhibition,[4]; at 50.0 µM,72.6% (active)
same,growth inhibition,[4]; at 100.0 µM,95% (active)
same,growth inhibition,[5]; at 1.2 µM,-8%
same,growth inhibition,[5]; at 3.7 µM,-6%
same,growth inhibition,[5]; [16],7%
same,growth inhibition,[5]; at 11.0 µM,29%
same,growth inhibition,[5]; at 33.0 µM,91% (active)
same,growth inhibition,[5]; [17],75% (active)
same,growth inhibition,[5]; at 50.0 µM,64.2%
same,growth inhibition,[5]; at 100.0 µM,96% (active)
same,growth inhibition,[6]; at 1.2 µM,-3%
same,growth inhibition,[6]; at 3.7 µM,26%
same,growth inhibition,[6]; at 11.0 µM,69%
same,growth inhibition,[6]; at 33.0 µM,94% (active)
same,growth inhibition,[6]; at 100.0 µM,97% (active)
same,growth inhibition,[7]; [16],41%
same,growth inhibition,[7]; [17],83% (active)
same,growth inhibition,[7]; at 50.0 µM,86.3% (active)
same,growth inhibition,[9]; [16],45%
same,growth inhibition,[9]; [17],67%
same,growth inhibition,[9]; at 50.0 µM,39.4%
same,growth inhibition,[15]; at 1.2 µM,16%
same,growth inhibition,[15]; at 3.7 µM,21%
same,growth inhibition,[15]; [16],46%
same,growth inhibition,[15]; at 11.0 µM,51%
same,growth inhibition,[15]; at 33.0 µM,94% (active)
same,growth inhibition,[15]; [17],79% (active)
same,growth inhibition,[15]; at 50.0 µM,71.2% (active)
same,growth inhibition,[15]; at 100.0 µM,97% (active)
same,growth inhibition,[10]; at 1.2 µM,-40%
same,growth inhibition,[10]; at 3.7 µM,-1%
same,growth inhibition,[10]; at 11.0 µM,62%
same,growth inhibition,[10]; at 33.0 µM,94% (active)
same,growth inhibition,[10]; at 100.0 µM,95% (active)
same,growth inhibition,[11]; at 1.2 µM,14%
same,growth inhibition,[11]; at 3.7 µM,34%
same,growth inhibition,[11]; at 11.0 µM,77% (active)
same,growth inhibition,[11]; at 33.0 µM,96% (active)
same,growth inhibition,[11]; at 100.0 µM,96% (active)
same,growth inhibition,[12]; at 1.2 µM,2%
same,growth inhibition,[12]; at 3.7 µM,10%
same,growth inhibition,[12]; at 11.0 µM,64%
same,growth inhibition,[12]; at 33.0 µM,95% (active)
same,growth inhibition,[12]; at 100.0 µM,97% (active)
same,growth inhibition,[13]; [16],53%
same,growth inhibition,[13]; [17],60%
same,growth inhibition,[13]; at 50.0 µM,75.2% (active)
same,growth inhibition,[14]; at 1.2 µM,9%
same,growth inhibition,[14]; at 3.7 µM,3%
same,growth inhibition,[14]; at 11.0 µM,42%
same,growth inhibition,[14]; at 33.0 µM,94% (active)
same,growth inhibition,[14]; at 100.0 µM,97% (active)

# — PubChem BioAssay (NCI)
